# FLuc counter – qHTS profiling assay for firefly luciferase inhibitor/activator using purifed enzyme and Km concentrations of substrates (counterscreen for miR-21 project) | AID 588342, 2011 | Luciferin 4-monooxygenase (Photinus pyralis), P08659 | Potency, µM (titrated, usually from 57.5 µM), without a hit: top-dose activity change, negative = inhibition, actives largely listed as inhibitors | purified FLuc, Km substrates, luminescence inhibition | actives 6.9% (n = 360,000);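 further: plate controls were vehicle for no effect and reference inhibitor for full effect; nearly all actives have a fitted effect of over 55% in size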
# Target sequence (P08659 whole entry, looked up): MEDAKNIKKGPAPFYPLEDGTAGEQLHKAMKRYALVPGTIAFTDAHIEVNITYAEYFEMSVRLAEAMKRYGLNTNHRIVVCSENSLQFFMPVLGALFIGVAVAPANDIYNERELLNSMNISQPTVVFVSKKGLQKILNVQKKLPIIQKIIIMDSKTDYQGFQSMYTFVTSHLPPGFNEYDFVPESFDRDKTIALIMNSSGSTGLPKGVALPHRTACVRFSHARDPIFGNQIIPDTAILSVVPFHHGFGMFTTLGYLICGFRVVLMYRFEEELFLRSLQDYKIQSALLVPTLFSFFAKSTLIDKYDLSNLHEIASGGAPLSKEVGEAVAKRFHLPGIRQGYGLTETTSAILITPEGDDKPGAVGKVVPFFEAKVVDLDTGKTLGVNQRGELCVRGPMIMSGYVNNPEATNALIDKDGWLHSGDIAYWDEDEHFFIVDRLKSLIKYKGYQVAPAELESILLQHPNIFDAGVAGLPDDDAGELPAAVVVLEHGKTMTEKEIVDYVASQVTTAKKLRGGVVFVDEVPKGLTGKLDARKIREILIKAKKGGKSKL
#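 Biochemical qHTS of compounds, final roughly 60 µM downward over six points, against 10 nM purified firefly luciferase using Km concentrations of substrates (10 uM D-luciferin, 10 uM ATP) in Tris acetate pH 7.5 buffer; luminescence output.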
# ELG1 repair inh – qHTS screen for small molecules that inhibit ELG1-dependent DNA repair in human embryonic kidney (HEK293T) cells expressing luciferase-tagged ELG1. actives 2.3% (n = 330,000). HEK293T ELG1-luciferase reporter, luminescence, 16 h; DNA damage induced by 5-fluorouridine. AID 504467, 2011. Potency, µM (top dose mostly 46.1 µM), inactives show at the top dose activity change, negative = inhibition, usual class: inhibitors; further: on the % scale 0 is the no-effect control and ±100 the full control effect; nearly all actives have a fitted effect of over 55% in size
#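 Step one: seed 2,000 cells per well. Step two: pin-transfer compound or DMSO alongside 5-fluorouridine. Step three: incubate 16 hr, 37 °C, 5% CO2. Step four: add ONE-Glo, wait 30 min, read luminescence.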
# SMN2 splice up – qHTS Assay for Enhancers of SMN2 Splice Variant Expression; HEK293 SMN2-luciferase splicing reporter, luminescence, 30-36 h; AID 1458, 2008; Potency, µM (highest dose often 46.1 µM), for inactives: at the top dose activity change, positive = activation, most hits filed as activators; actives 2.8% (n = 210,000); further: % of control where 0% means no effect; nearly all actives have a fitted effect of over 55% in size
#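 qHTS luciferase splicing reporter: luminescence rises when SMN2 exon 7 is included in transfected HEK293 cells. Compound exposure lasted 30-36 h at 37C, with 4.5 mM final sodium butyrate as control, followed by a ONE-Glo read.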
# ELG1 genotoxic – qHTS screen for small molecules that induce genotoxicity in human embryonic kidney (HEK293T) cells expressing luciferase-tagged ELG1 | actives 1.3% (n = 330,000) | HEK293T ELG1-luciferase reporter, luminescence, 16 h | Potency, µM (doses to about 46 µM), for inactives: at the highest dose activity change, positive = activation, actives largely listed as activators | AID 504466, 2011; further: % of control where 0% means no effect; nearly all actives have a fitted effect of over 60% in size
#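 Step 1: seed 2,000 HEK293T ELG1-luciferase cells per well. Step 2: add compound or DMSO, incubate 16 hr at 37 °C. Step 3: ONE-Glo, 30 min at room temperature, read luminescence.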
# NPC1 prom act – qHTS Assay for NPC1 Promoter Activators; Huh7 NPC1 promoter luciferase reporter, 24 h; Potency, µM (series often up to 9.22 µM), without a hit: top-dose activation, actives largely listed as activators; actives 2.4% (n = 320,000); further: % of control where 0% means no effect; nearly all actives have a fitted effect of over 60% in size
#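 Cells: Huh7 expressing luciferase under the NPC1 promoter, 1500/well. Seeded 2 h, compound added, incubated 24 h at 37 °C. Luciferase reagent, 10 min ambient, then luminescence.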
# Rab9 prom act – qHTS Assay for Rab9 Promoter Activators; actives 2.8% (n = 320,000); Potency, µM (doses to about 9.22 µM), for inactives: at the highest dose activation, negative = inhibition, most hits filed as activators; Huh7 Rab9 promoter-luciferase reporter, luminescence, 24 h; further: % of control where 0% means no effect; nearly all actives have a fitted effect of over 60% in size
#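 Cell-based reporter: Huh7 stable for Rab9 promoter-driven luciferase, plated in reduced-serum medium with 10% FBS at 1500 cells/well, compound-treated 24 h at 37 °C, luminescence read after 10 min reagent.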
# Active calls of the source: *; ? = inconclusive; nt = no result given; [ ] = dose if it differs, or a comment. This is a sample that favours compounds with a hit; in the whole collection about 9.2% have one here. The call rests on the fitted dose curve; in most records, active means well fitted curve in the direction sought with a large enough effect; inconclusive means small, poorly fitted or top-dose-only effect, or another doubt; inactive means no such curve, though single readings can be large; an effect the other way counts as inactive or inconclusive. Potency means the concentration at half of the fitted maximal effect.
SMILES,FLuc counter,ELG1 repair inh,SMN2 splice up,ELG1 genotoxic,NPC1 prom act,Rab9 prom act
Nc1nc(CSCCO)nc(Nc2ccccc2)n1,4.1%,13.1%,12.9%,6.3%,-0.2%,2.4%
CCC(SC1=NCCS1)C(=O)Nc1nnc(-c2ccccc2OC)s1 (stereo not given),7.3%,18.4µM*,-27.8%,-14.8%,-5.5%,-6.6%
Cc1ccc(-n2cc(C(=O)OCc3ccc(Cl)cc3)c3ccccc3c2=O)cc1,-3.1%,nt,nt,nt,nt,nt
O=C(CCC(=O)Nc1cccc(Cl)c1)N/N=C/c1cc([N+](=O)[O-])ccc1O,?,?,27.8%,1.3%,-2.4%,1.8%
CC(C)c1ccc(C(=O)Nc2ccc(CN3CCOCC3)cc2)cc1,10.7µM*,-9.0%,nt,10.2%,-2.5%,-4.9%
CNS(=O)(=O)c1cccc(C(=O)OCC(=O)/C=C2/N(C)c3ccccc3C2(C)C)c1,7.6%,?,-19.1%,-1.6%,-1.1%,-1.8%
O=C(NCCCN1CCN(c2cccc(Cl)c2)CC1)c1cnn(-c2ccc(F)cc2)c1-n1cccc1,-12.2%,nt,nt,nt,nt,nt
Cc1cc(C)cc(OCC(=O)NCC(c2ccc(Cl)cc2)N2CCCCC2)c1 (stereo not given),1.6%,nt,nt,nt,nt,nt
CCN1C(=NCCCCO)N[C@@H](c2ccccc2)C(C(=O)OC)=C1C,3.5%,nt,nt,nt,-0.7%,2.8%
COCCN(CCOC)Cc1c(O)ccc2c1O/C(=C\c1ccco1)C2=O,-5.1%,-3.1%,nt,-1.6%,-1.3%,-2.0%
COc1ccc(CN2C(=O)C(NC(=O)c3ccc(C)cc3)(C(F)(F)F)N=C2c2ccccc2)cc1 (stereo not given),-10.5%,nt,-1.6%,nt,nt,nt
CCOc1ccc(-c2csc(-c3c(N)c(C(=O)c4ccc5c(c4)OCO5)n4ccccc34)n2)cc1,-1.2%,nt,20.0%,nt,nt,nt
COc1ccc(N2CCN(CCCNC(=O)C3COc4ccc(OC)cc4C3)CC2)cc1 (stereo not given),-0.3%,nt,nt,nt,nt,nt
COc1ccc(Nc2oc(COc3cccc(C)c3)nc2C#N)cc1,5.36µM*,?,18.7%,16.4µM*,?,?
Cc1nc2c(C(=O)NCc3ccccc3Cl)cnn2c(C)c1Cc1c(F)cccc1Cl,-2.9%,nt,nt,nt,nt,nt
CCOc1ccc(NC(=O)CCNC(=O)Cn2ccc3ccccc3c2=O)cc1,-0.1%,9.0%,nt,-1.3%,-8.7%,0.6%
COC(=O)c1ccc(C)c(NC(=O)CCn2[nH]c(=O)ccc2=O)c1,nt,19.4%,nt,1.2%,nt,nt
Cc1ccccc1C(=O)NC(CC(C)C)C(=O)OCc1cc(=O)n2cc(Br)ccc2n1 (stereo not given),13.5µM*,?,11.2µM*,?,3.98µM*,?
COCc1cc(=O)[nH]c(Nc2nc3ccc(C)cc3o2)n1,16.9µM*,?,5.5%,23.1µM*,22.6%,28.1%
CCOc1ccccc1NC(=O)c1cc(=O)c2ccc(C)cc2o1,6.4%,nt,13.9%,nt,nt,nt
c1ccc(C2=NNC(=NC3CC3)SC2)cc1,1.35µM*,?,2.51µM*,?,?,0.112µM*
Cn1cc(Cl)c(C(=O)Nc2nc3ccc([N+](=O)[O-])cc3s2)n1,1.2µM*,?,nt,5.4%,?,?
O=C(COCc1cc(-c2ccco2)on1)Nc1cccc(Cl)c1Cl,-11.8%,nt,nt,nt,nt,nt
CC(=O)Nc1ccc(/C=C(\C#N)C(=O)NC2CCCCC2)cc1,0.3%,?,1.8%,3.9%,-4.7%,-5.8%
Cc1ccc(NC(=O)CCCN2C(=O)COc3ccc(C)cc32)c(Cl)c1,-7.0%,nt,-7.3%,nt,nt,nt
SMILES,FLuc counter,ELG1 repair inh,SMN2 splice up,ELG1 genotoxic,NPC1 prom act,Rab9 prom act
CC(=O)Nc1ccc(C(=O)OCCc2ccccc2)cc1,12µM*,?,nt,?,17.1%,17.7%
COC(=O)c1sc2ccccc2c1-n1cccc1C(=O)C(=O)Nc1ccc(F)cc1,-2.5%,14.6µM*,-23.7%,-1.0%,-7.6%,-4.2%
COCCc1nc2ccc(C(=O)N(C)Cc3cccc(-n4cccn4)c3)cc2o1,21.3µM*,?,nt,?,2.82µM*,2.82µM*
O=C(c1ccc2n[nH]nc2c1)N1CCN(c2ccc(C(F)(F)F)cn2)CC1,0.7%,-6.5%,nt,-0.8%,-1.3%,-6.0%
CCNC(=O)C1CCCN(c2nn3cc(-c4ccc(C)cc4)nc3s2)C1 (stereo not given),1.2µM*,nt,nt,nt,nt,nt
O=C1c2ccccc2C(=O)C1(CO)c1ccc(OC(F)F)cc1,0.953µM*,?,nt,?,?,0.447µM*
CCOC(=O)N1CCc2c(sc3c2c(=O)n(Cc2ccccc2)c(=O)n3CC(=O)Nc2ccccc2F)C1,-6.0%,nt,-14.4%,nt,nt,nt
O=C(CN1C(=O)S/C(=C\C=C\c2ccccc2)C1=O)N1CCOCC1,4.78µM*,?,nt,12.8%,18.5%,25.7%
CC(=O)Nc1ccc(/C=N/Nc2nncc3ccccc23)cc1,12µM*,?,nt,15.4%,2.82µM*,1.12µM*
O=C(CCCC(=O)Nc1cccc(Br)c1)N/N=C/c1cc([N+](=O)[O-])ccc1O,-8.3%,14.6µM*,nt,12.2%,-7.0%,-2.2%
Cc1nn(C)c2c1c(C(F)(F)F)cc(=O)n2C(C)C(=O)Nc1ccccc1F (stereo not given),-8.5%,nt,nt,nt,nt,nt
CC1CCc2c(sc(NC(=O)C3CCCO3)c2C#N)C1 (stereo not given),10.7µM*,?,11.2µM*,?,3.55µM*,3.16µM*
COc1cc(C(=O)Nc2ccc(C(F)(F)F)cc2)ccc1OCC(=O)N1CCOCC1,6.75µM*,?,nt,0.4%,16.6%,20.2%
COC(=O)c1ccccc1S(=O)(=O)NNC(=O)C12CC3CC(CC(C3)C1)C2,nt,?,nt,2.2%,nt,nt
COc1cccc(C2=CC(c3cccc(OC)c3OC)n3nnnc3N2)c1 (stereo not given),23.9µM*,-2.3%,?,?,-10.8%,12.3%
O=C(Nc1cccc(-c2csc(Nc3ccc(Cl)cc3)n2)c1)c1cc([N+](=O)[O-])cc(C(F)(F)F)c1,-2.9%,?,nt,-11.4%,-13.9%,-0.7%
O=C(Nc1ccc2c(c1)ncn2C1CCCCC1)c1ccco1,13.5µM*,?,22.6%,?,?,3.55µM*
CSc1ccccc1C(=O)Nc1nc2ccccc2[nH]1,?,?,14.1µM*,?,3.16µM*,4.47µM*
Cc1ccc(-n2ncc(C(=O)N3CCN(C4CCCCC4)CC3)c2C2CCN(C(=O)OC(C)(C)C)CC2)cc1C,0.7%,nt,nt,nt,nt,nt
O=C(Nc1ccc(CN2CCOCC2)cc1)c1ccc(-c2cccc(Cl)c2)o1,16.9µM*,?,-78.8%,-15.5%,-4.1%,nt

# From PubChem
